High-throughput results (PubChem)
FBPA Giardia inh – blocks Giardia fructose-bisphosphate aldolase activity. purified Giardia FBPA. Potency, µM (top dose mostly 59.6 µM), inactives show at the highest dose activity, negative = inhibition, most hits filed as inhibitors. hit rate 0.71% among 290,000. A8B2U2. AID 2451; further: potency means the concentration at half of the fitted maximal effect; on the % scale 0 is the no-effect control and ±100 the full control effect; nearly all actives have a fitted effect of over 55% in size
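Giardia FBPA (40 nM reagent) was preincubated 10 min at RT with compound (up to 57.5 uM final), then substrate plus GAPDH/TPI/NAD/arsenate coupling system with diaphorase/resazurin was added; resorufin fluorescence (525/598 nm) was read after 20 min.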
LmPK inh – LmPK (Leishmania mexicana) enzyme inhibition | Q27686 | purified LmPK, Kinase-Glo ATP luminescence, 1 h | Potency, µM (series often up to 57.5 µM), for the others: top-dose activity change, negative = inhibition, most hits filed as inhibitors | hit rate 0.37% among 290,000 | AID 1721; further: potency means the concentration at half of the fitted maximal effect; on the % scale 0 is the no-effect control and ±100 the full control effect
Target sequence (Q27686 whole entry, looked up): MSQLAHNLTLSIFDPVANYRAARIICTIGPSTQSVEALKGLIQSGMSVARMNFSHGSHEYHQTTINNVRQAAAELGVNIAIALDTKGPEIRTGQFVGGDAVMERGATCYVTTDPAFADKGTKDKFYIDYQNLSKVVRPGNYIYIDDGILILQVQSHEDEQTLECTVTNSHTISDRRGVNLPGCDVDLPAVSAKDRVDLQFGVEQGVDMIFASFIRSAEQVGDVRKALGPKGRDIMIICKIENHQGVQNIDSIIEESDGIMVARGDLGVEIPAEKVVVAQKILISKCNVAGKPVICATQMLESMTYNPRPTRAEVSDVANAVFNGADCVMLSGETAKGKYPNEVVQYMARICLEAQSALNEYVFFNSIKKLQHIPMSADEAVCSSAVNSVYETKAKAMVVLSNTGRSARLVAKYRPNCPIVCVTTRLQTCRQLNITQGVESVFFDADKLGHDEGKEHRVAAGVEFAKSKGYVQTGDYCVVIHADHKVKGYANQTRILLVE
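Kinase-Glo luminescence read after 1 h RT reaction of 0.1 nM LmPK with 0.5 mM PEP and 0.1 mM ADP. Activity scaled between uninhibited and enzyme-free controls.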
Shiga inhibitor – inhibitors of Shiga toxin in Vero cells. Vero cells, Shiga toxin protein synthesis inhibition reporter. inhibition, % at 38.7 µM. hit rate 9.2% among 290,000; in the data active means inhibition mostly above about 28%, no sharp cut-off; inactive means mostly below about 43%; further: 0% is about no effect
CHX counter – counter-screen hit for Shiga toxin inhibitors, cycloheximide; hit rate 12% among 300,000; cell reporter, cycloheximide protein synthesis inhibition counterscreen; max response, %; in the data active means max response mostly above about 13%, no sharp cut-off; inactive means mostly below about 14%; further: read at 38.3 µM for the half of the compounds with a filed dose; 0% is about no effect
RE007 growth inh – less growth of the S. pombe RE007 Vpr strain. S. pombe RE007 Vpr strain, BacTiter-Glo ATP luminescence, 24 h. Potency, µM (top dose mostly 92.2 µM), for inactives: at the highest dose activity change, negative = less growth, actives largely listed as inhibitors. hit rate 0.21% among 360,000. AID 651644; active means well fitted falling curve with a large enough effect; further: potency means the concentration at half of the fitted maximal effect; on the % scale 0 is the no-effect control and ±100 the full control effect; nearly all actives have a fitted effect of over 50% in size
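Fission yeast strain RE007, carrying one chromosomally integrated HIV-1 vpr copy, was seeded at OD 0.01 in PMG+AL medium with 23 nL pinned compound. After 24 h at 30 °C and 99% humidity, viability was read by BacTiter-Glo luminescence.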
TbPYK inhibitor – T. brucei pyruvate kinase inhibition. TbPYK enzyme, Kinase-Glo Plus ATP luminescence, 45 min. AID 624173. Potency, µM (series often up to 76.8 µM), inactives show at the top dose activity, negative = inhibition, most hits filed as inhibitors. hit rate 0.12% among 410,000. Q57TT1; further: potency means the concentration at half of the fitted maximal effect; on the % scale 0 is the no-effect control and ±100 the full control effect; nearly all actives have a fitted effect of over 50% in size
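Activity of T. brucei pyruvate kinase was followed by Kinase-Glo Plus luminescence after the enzyme reacted 45 min at room temperature with 130 uM ADP (final) and substrate. Test compounds were added before ADP at multiple concentrations.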
Starred values were filed as active, the others as inactive; ? = inconclusive; · = no result shown; + = active, no number; [ ] = dose if it differs, or a comment. Shown is part of a subset that was picked to be rich in hits. Unless noted, the call rests on the fitted dose curve; in most records, active means well fitted curve in the direction sought with a large enough effect; inconclusive means small, poorly fitted or top-dose-only effect, or another doubt; inactive means no such curve, though single readings can be large; an effect the other way counts as inactive or inconclusive.

SMILES	FBPA Giardia inh	LmPK inh	Shiga inhibitor	CHX counter	RE007 growth inh	TbPYK inhibitor
Cc1cc2nc(C3CCCN(C(=S)Nc4ccccc4C)C3)[nH]c2cc1C (centres undefined)	-2%	2%	28	33*	8%	-2%
COc1ccc2oc(=N)c(C(=O)Nc3ccc(F)cc3)cc2c1	-7%	0%	14	-3	12%	-3%
Cn1c(CO)cnc1SCC(=O)c1ccc(Cl)cc1	-4%	-2%	31	18	0%	-9%
O=C(Cn1ncc2c3ccccc3n(Cc3ccccc3)c2c1=O)NCCc1ccc(Cl)cc1	·	·	·	·	·	2%
O=C(Nc1nccs1)c1ccccc1[N+](=O)[O-]	-2%	4%	-15	-2	-1%	5%
CC(=O)Nc1ccc(C(=O)CSc2nnc(-c3ccccc3)n2-c2ccccc2)cc1	·	·	·	·	·	-7%
COc1ccc(OC)c(NC(=O)CCN2C(=O)c3cccc([N+](=O)[O-])c3C2=O)c1	-11%	3%	-14	-1	15%	-4%
COc1ccc(OC)c(CCNC(=O)c2cc3c(s2)-c2c(C)cccc2OC3)c1	·	·	·	·	·	0%
COc1ccc(/C=C/C(=O)c2ccc(O)cc2)cc1CN1CCOCC1	2%	-2%	-9	4	-3%	7%
C[N+](C)(C)CCN1C(=O)CSC1=O	-1%	-4%	-5	-3	6%	-10%
O=C(CN1C(=O)c2cccnc2Oc2ccc(Cl)cc21)Nc1ccccc1F	0%	3%	14	13*	7%	2%
N#Cc1c2n(c3c(=O)[nH]cnc13)CCCC2	0%	-2%	20	1	-2%	4%
CCN(CC)c1ccc(C2C(C(N)=O)=C(C)Nc3ncnn32)cc1 (centres undefined)	·	·	·	·	·	-5%
CSc1nc2ccc(NC(=O)C3=NN(c4ccccc4)C(=O)CC3)cc2s1	-27%	-4%	17	6	12%	2%
Cc1cc(C)n(-c2ccc(C(=O)Nc3cccc([N+](=O)[O-])c3)cc2)n1	0%	20%	26	11	2%	0%
Cc1ccc(-n2nc(-c3ccccc3)cc2Nc2ccccc2N)cc1	-5%	-1%	4	-2	6%	0%
Cc1cccc(/C(N)=N/OC(=O)Cc2ccccc2)c1	3%	-8%	81*	41*	-3%	0%
Cc1ccc(C(=O)Cc2ccccc2)cc1	·	·	·	·	-11%	2%
Cc1ccc(NC(=O)CCc2c(C)nn(-c3ccc(N4CCCCC4)nn3)c2C)cc1F	·	1%	71*	41*	-19%	2%
O=C1C[C@@H](c2ccc(O[C@@H]3O[C@H](CO)[C@@H](O)[C@H](O)[C@H]3O)cc2)Oc2cc(O)ccc21	4%	-3%	+	20*	5%	2%
CCc1ccc(C(=O)N/N=C/c2cccc3ccccc23)nc1	3%	6%	52	19*	-19%	1%
CS(=O)(=O)c1ccc(C(=O)C2C(=O)CCCC2=O)c([N+](=O)[O-])c1	·	·	·	·	·	-8%[157 µM]
CC(=O)Oc1cccc(N2C(=O)c3ccc(C(=O)O)cc3C2=O)c1	15%	-20%	-3	-4	-18%	-3%
CCOC(=O)CNC(=O)CSc1ncnc2c1cnn2-c1ccc(OC)cc1	1%	0%	16	29*	3%	9%
Cc1ccc(C(=O)N/N=C2\CCc3ccccc32)c(C)c1	24%	-11%	152*	63*	0%	-8%
SMILES	FBPA Giardia inh	LmPK inh	Shiga inhibitor	CHX counter	RE007 growth inh	TbPYK inhibitor
c1ccc(CCNc2ccc3c(c2)Cc2ccccc2-3)nc1	·	·	·	·	-6%	-1%
O=C(Nc1ccc2c(c1)OCCO2)c1ccc(Br)s1	-20%	-19%	40*	55*	11%	8%
N#Cc1nc(Nc2ccccc2)nc(NC2CCCCC2)n1	-2%	·	·	·	·	·
O=C1CCCN1CC(=O)N1CCCC(N2CCN(c3cccc(Cl)c3)CC2)C1 (centres undefined)	·	-4%	44*	30*	4%	-5%
COc1ccc(CC(=O)NCCS(=O)(=O)N2CCN(c3ccccc3F)CC2)cc1OC	·	·	·	·	·	0%
CCOC(=O)/C(N=Nc1ccc2c(c1)OCO2)=C(\C)O	-2%	-11%	92*	51*	-3%	-3%
CCOC(=O)N1CCC(NC(=O)c2cc3cc4cc(OC)ccc4nc3o2)CC1	0%	0%	-5	-2	-7%	-2%
CC1CCN(C(=O)CSc2nnc(-c3ccco3)o2)CC1	0%	0%	-2	-3	24%	-7%
CCOC(=O)COc1ncn(-c2ccccc2)n1	-3%	-5%	-6	-1	-18%	2%
COc1ccccc1CNC(=O)CSc1ncc(S(=O)(=O)c2ccc(C)c(Cl)c2)c(=O)[nH]1	·	·	·	·	·	2%
O=C(Nc1ccncc1)c1ccc2c(c1)OCCO2	8%	-10%	66*	31*	-11%	-1%
O=C(Cc1cccc(NC(=O)C2CCN(C(=O)C3CCC3)CC2)c1)Nc1cccc(C(=O)N2CCOCC2)c1	·	·	·	·	7%	3%
Cn1c(-c2ccc3c(c2)OCO3)cnc1NCc1cccc(Cl)c1	?	1%	21	13	-28%	27%
COc1ccc(OC)c(Cc2nnc(CCC(=O)NC3CCCCC3)o2)c1	3%	-1%	29*	25*	0%	4%
CCCC(=O)Nc1ccc(C#Cc2ccccc2)cc1	9%	-1%	115*	51*	-6%	3%
Cc1ccc(C(=O)COC(=O)CN2C(=O)C3C4CCC(C4)C3C2=O)cc1[N+](=O)[O-] (centres undefined)	-1%	-1%	-1	1	1%	1%
CN(C)c1ccc(NC(=O)Cn2c(SCc3ccc(F)cc3)nc3cccnc32)cc1	·	·	·	·	·	2%
Cc1cc(C)c2c(C)c(C(=O)NCc3ccncc3)oc2c1	1%	1%	-2	-2	13%	-12%
CC(C)c1ccc(/C=C/C2=NNC(=O)CC2)cc1	-10%	-5%	85*	32*	4%	-27%
NC(N)=NC(=S)Nc1ccc(Cl)cc1	?	7%	39*	34*	12%	5%
COc1ccccc1C(=O)OCc1nc(N)nc(Nc2ccccc2C)n1	0%	1%	43	36*	-21%	-6%
Nc1ccc2ccccc2c1C(=O)c1ccccc1	·	·	·	·	8%	-2%
Cc1ccc(C)c(NC(=O)c2cc(-c3cc(C)c(C)cc3O)n[nH]2)c1	2%	0%	61*	30*	10%	4%
Cc1ccc(S(=O)(=O)N2CCCC2)cc1C(=O)NCCN1CCOCC1	·	-10%	28*	29*	0%	-5%
CCOC(=O)c1cc(C)n(-c2ccccc2)c1C	7%	3%	52*	50*	-12%	0%
C=CCNC(=O)c1ccc(CSc2nc3ccccc3s2)cc1	·	-3%	-12	-2	-9%	-1%
Cn1cc(S(=O)(=O)N2CCCCCC2)cc1C(=O)N1CCN(c2cccc(C(F)(F)F)c2)CC1	·	·	·	·	·	2%
O=C(CCN1CCc2ccccc2C(c2ccccc2)C1)c1ccc2c(c1)OCCO2 (centres undefined)	-15%	-1%	25	19*	5.6µM*	?
